PubChem BioAssay AID1454 (National Center for Advancing Translational Sciences (NCATS), 2008)
In all, about 130,000 compounds went through this assay and about 550 (0.42%) were called active. A call without a number means that no potency is given here. About 4% were inconclusive and are not listed. The sample as a whole holds a higher share of actives than the screen did. A number with no mark means an inactive call. Calls come from the whole dose curve; as a rule, active = well fitted inhibition curve with a large enough effect; inconclusive = small, poorly fitted or top-dose-only effect, or effect the other way; inactive = flat fitted curve, though single readings scatter.

assay: qHTS Assay for Inhibitors of the ERK Signaling Pathway using a Homogeneous Screening Assay; Stimulation with EGF; conditions: HEK293-V1b, EGF-stimulated phospho-ERK AlphaScreen; series mostly up to 57.5 µM; note: nearly all actives have a fitted effect of over 55% in size
Source text: NIH Chemical Genomics Center [NCGC]
NIH Molecular Libraries Screening Centers Network [MLSCN]
Assay Submitter (PI): Dr. Wei Zheng, NCGC/NIH
The Ras/extracellular-signal-regulated kinase (ERK) mitogen activated protein (MAP) kinase signaling pathway (ERK1/2 cascade) plays a key role in transmitting signals from the cell surface to the nucleus (Nishida and Gotoh 1993; Chang and Karin, 2001). The cascade is initiated by the small G-protein Ras, which recruits Raf from the cytosol, where activation occurs. Alternatively, this pathway can be activated by elevating intracellular cAMP, or by activation of a receptor tyrosine kinase as epidermal growth factor receptor.
Activation of the ERK pathway is essential in increased cell division and cell survival. Sustained and constitutive activation of the ERK pathway, however, has been linked to uncontrolled cell proliferation, increased cell survival, and tumor progression. Thus, the ERK has been as an attractive target for cancer chemotherapy in the past few years (Sebolt-Leopold and Herrera, 2004). Given its physiological and pathological importance, assessment of ERK phosphorylation has been broadly performed in both basic research and drug discovery. Most assays for the measurement of ERK phosphorylation use the antibody-based detection methods, such as western blot and ELISA. These assays require multiple reagent additions with cell wash steps and are not suitable for high throughout screening.
The current cell-based ERK phosphorylation assay was performed using AlphaScreen platform. AlphaScreen is a two bead-based proximity-dependent chemical energy transfer luminescent assay platform. The assay reagents (ERK SureFire(TM) kit) were supplied from TGR BioSciences (Australia). In the presence of specific antibodies, phosphorylated ERK will bring "donor" and "acceptor" beads to a proximity range (<200 nm), and subsequently lead a chemical luminescent reaction upon exciting donor beads with 680 nm laser. To exclude the assay-related false positives, we used a biotinylated rabbit IgG to perform counter-screen. The biotinylated antibody mimics the phosphorylated ERK1/2 for bringing streptavidin coated beads and protein-A coated beads to a proximity range for the AlphaScreen detection.
NCGC Assay Protocol Summary:
HEK293 cells stably expressing type-1 vasopressin receptor (V1b) were maintained in DMEM medium (Invitrogen, Carlsbad, CA) at 37C under a humidified atmosphere containing 5% CO2 and 95% air. The medium contained 10% FBS, 2 mM L-glutamine, non-essential amino acid, pyruvate and 50 U/ml penicillin and 50 ug/ml streptomycin (Invitrogen). The aliquots of frozen cells were stored at -135C and used for the compound screening. All compounds were screened as titrations from 0.6 nM to 46 uM final concentration. Epidermal growth factor (EGF) was used to stimulate the ERK phosphorylation pathway. The ERK phosphorylation in cells was determined using an AlphaScreen assay kit provided by […]. Data were normalized to the controls for basal activity (DMSO only) and 100% activation (25 nM EGF). AC50 values were determined from concentration-response data modeled with the standard Hill equation.
(1) Seed 4 ul/well of resuspended frozen HEK293 cells containing 2000 cells in white 1536-well plates for overnight with 1% FBS at 37C under a humidified atmosphere containing 5% CO2 and 95% air.
(2) Add 23 nL compounds in DMSO solution. The final titration was 0.6 nM to 46 uM.
(3) Incubate at 37C for 30 min.
(4) Dispense 0.5uL EGF (25 nM in final)
(5) Incubate at 37C for 5 min.
(6) Dispense 0.5uL of 1:2 diluted 5x lysis buffer.
(7) Incubate at 37C for 10 min.
(8) Dispense 1.5uL of mixture of activation buffer and reaction buffer with AlphaScreen beads (streptavidin donor beads and protein-A acceptor beads, 10 ng/well for each).
(9) Incubate at room temperature for 5 hr.
(10) Detect the assay plate in an EnVision plate reader (PerkinElmer) using the AlphaScreen detection mode.
[…]
Potency is the fitted concentration of half-maximal effect.

| Structure (SMILES) | Potency | activity change, negative = inhibition |
| --- | --- | --- |
| COc1ccc(-n2c(O)c(C(C)=Nc3ccc4c(c3)CCC4)c(=O)[nH]c2=O)cc1 | – | inactive |
| CN1CCN(/N=C/c2c[nH]c3ccccc23)CC1 | – | inactive |
| CCCCC(=O)N/N=C/c1c(O)n(-c2ccccc2)c(=O)[nH]c1=O | – | inactive |
| Cc1cc(-c2n[nH]c(=S)n2-c2ccc(C)c(C)c2)no1 | 3.98 µM (active) | – |
| CCCCCCCCCCCCn1ccc(=N)cc1 | 22.4 µM (active) | – |
| Fc1ccc(C2N3CCCN23)cc1 (stereo not given) | – | inactive |
| COC1=C[C@]23CCCN2CCc2cc4c(cc2[C@@H]3[C@@H]1O)OCO4 | – | -6.17% [at 11.5 µM] |
| O=c1[nH]c(=O)n(-c2ccc(F)cc2)c(O)c1C=NCCN1CCCCC1 | – | inactive |
| N#Cc1c(Cl)c(Cl)c(Cl)c(C#N)c1Cl | 3.98 µM (active) | – |
| O=C1CC(=O)N(Cc2ccccc2)C(=O)N1CCCCCCN1C(=O)CC(=O)N(Cc2ccccc2)C1=O | – | inactive |
| CC(=O)Cc1ccc(OC(C)C)cc1 | – | inactive |
| CCCCC/C=C\C/C=C\C/C=C\C=C\[C@H](CCCC(=O)O)OO | – | -6.51% [at 11.5 µM] |
| C1CC[C@H]([C@@]23C[C@H](C[C@H]4CCCN[C@H]42)[C@@H]2CCCCN2C3)NC1 | – | -0.522% [at 11.5 µM] |
| CNC(=O)Nc1ccc(C(O)(C(=O)OC)C(F)(F)F)cc1 (stereo not given) | – | inactive |
| O=c1[nH]c(=O)n(CCc2ccc(F)cc2)c(O)c1/C=N/N1CCCCC1 | – | inactive |
